Source: PubChem BioAssay
In the library only some 2.8% were active in any assay of this set; here they are far more common.
WRN inhibitor: blocks human WRN helicase | WRN helicase unwinding, fluorescent forked duplex, kinetic | Potency, µM (highest dose often 114 µM), inactives show at the highest dose activity change, negative = inhibition, actives largely listed as inhibitors | 360,000 tested, 0.46% active; also: potency is read from the fitted curve at half-maximal effect; % is scaled to controls: 0 for no effect and ±100 for the full control effect; nearly all actives have a fitted effect of over 55% in size
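Enzyme (20 nM final) and test compound sit together 15 min at room temperature before substrate addition. Substrate is a single-forked duplex oligonucleotide (100 nM) labelled with fluorophore and quencher, with 2 mM ATP; helicase unwinding raises red fluorescence, read kinetically.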
Pol beta inh: DNA polymerase beta (human) inhibition | P06746 | AID 485314 | Potency, µM (series often up to 114 µM), for inactives: top-dose activity change, negative = inhibition, hits mostly inhibitors | Pol beta primer extension/strand displacement, fluorescence kinetic | 340,000 tested, 1.3% active; also: potency is read from the fitted curve at half-maximal effect; % is scaled to controls: 0 for no effect and ±100 for the full control effect
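Pol beta (10 nM) and compounds were preincubated 15 min at room temperature, then 50 nM substrate (final) started primer extension/strand displacement. Reads were taken at 0 and 10 min; concentration-response data were fitted to a four-parameter Hill equation.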
PI5P4K alpha inh: inhibitors of human PI5P4K alpha; PI5P4Kalpha enzyme, ADP-Glo luminescence, 60 min; hits give low values; 330,000 tested, 1.2% active; P48426; max response, %; AID 652105; active = max response of -50% or lower; inconclusive = between -30% and -50%; inactive = -30% or higher; also: value at the top dose of about 77 µM; % is scaled to controls: 0 for no effect and ±100 for the full control effect
Target sequence (P48426 whole entry, looked up): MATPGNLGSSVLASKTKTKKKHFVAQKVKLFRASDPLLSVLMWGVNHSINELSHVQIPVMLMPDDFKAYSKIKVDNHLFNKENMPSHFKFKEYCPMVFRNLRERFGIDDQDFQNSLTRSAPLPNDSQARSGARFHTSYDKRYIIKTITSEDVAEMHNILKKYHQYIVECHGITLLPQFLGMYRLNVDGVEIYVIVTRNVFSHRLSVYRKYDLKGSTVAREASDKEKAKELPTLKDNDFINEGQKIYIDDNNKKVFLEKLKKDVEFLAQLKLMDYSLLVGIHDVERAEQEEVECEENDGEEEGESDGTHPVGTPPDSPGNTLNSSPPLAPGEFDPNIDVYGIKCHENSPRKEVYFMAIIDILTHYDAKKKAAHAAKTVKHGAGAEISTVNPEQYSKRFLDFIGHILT
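Reactions run in 0.038 M HEPES pH 7.4, 0.28 mM EGTA, 0.1% CHAPS and 5% DMSO, with PI5P4Kalpha, substrate, compound and 5 microM ATP final, one hour at room temperature. Readout is ADP-Glo luminescence.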
Pol eta inh: inhibitors of human DNA polymerase eta | recombinant Pol eta, fluorescent DNA replication assay | Potency, µM (titrated, usually from 114 µM), for inactives: top-dose activity change, negative = inhibition, most hits filed as inhibitors | 390,000 tested, 1.2% active; also: potency is read from the fitted curve at half-maximal effect; % is scaled to controls: 0 for no effect and ±100 for the full control effect
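Pol eta at 10 nM preincubated with compounds 15 min at room temperature; reaction started with fluorescent substrate (50 nM final) and read kinetically at 0 and 10 min.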
Pol kappa inh: blocks human DNA polymerase kappa activity. 400,000 tested, 0.53% active. Q9UBT6. purified Pol kappa, fluorescent DNA synthesis assay, 10 min. AID 588579. Potency, µM (doses to about 107 µM), for inactives: at the top dose activity, negative = inhibition, hits mostly inhibitors; also: potency is read from the fitted curve at half-maximal effect; % is scaled to controls: 0 for no effect and ±100 for the full control effect
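Readout: fluorescence, taken kinetically at 0 and 10 min. Conditions: 10 nM Pol kappa, 15 min RT compound preincubation, 50 nM substrate final. Controls: enzyme-free buffer wells.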
Pol iota inh: DNA polymerase iota (human) inhibition; Pol iota fluorescent replication assay, 10 min; Q9UNA4; AID 588590; 390,000 tested, 1% active; Potency, µM (doses to about 115 µM), inactives show top-dose activity, negative = inhibition, actives largely listed as inhibitors; also: potency is read from the fitted curve at half-maximal effect
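Pol iota at 10 nM preincubated 15 min with compounds at room temperature; reaction started with fluorescent substrate, 50 nM final. Fluorescence read kinetically at 0 and 10 min; buffer-only wells as negative control.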
* hit, by the source's call; ? = inconclusive; · = no result given; [ ] = another dose, or the depositor's remark. Unless noted, calls follow the shape of the dose curve; as a rule, active = well fitted curve in the direction sought with a large enough effect; inconclusive = small, poorly fitted or top-dose-only effect, or another doubt; inactive = no such curve, though single readings can be large; an effect the other way counts as inactive or inconclusive.

SMILES | WRN inhibitor | Pol beta inh | PI5P4K alpha inh | Pol eta inh | Pol kappa inh | Pol iota inh
CCSC1=N/C(=C\c2ccc(-c3ccccc3[N+](=O)[O-])o2)C(=O)S1 | -15% | -16% | 1 | -5% | 1% | 6%
Cc1ccc2nc(-c3ccc(-c4ccccn4)s3)cn2c1 | ? | 40µM* | -16 | -18% | -20% | ?
CCCc1nc2sc3ccccc3c(=O)c2c(=O)n1Cc1ccco1 | -22% | 50µM* | ? | ? | ? | ?
CCOC(=O)C1(Cc2ccccc2C)CCCN(Cc2ccc(NC(C)=O)cc2)C1 (centres undefined) | 7% | -4% | 4 | -17% | -2% | 50%
COC(=O)c1ccc(-n2c(C)cc(C(=O)COC(=O)CNS(=O)(=O)c3ccc(C)cc3)c2C)cc1 | -2% | 8% | -5 | -20% | -22% | 123%
[O-][n+]1onc2c1CCC(=N/O)/C2=N\Nc1ccccc1 | · | 40µM* | · | · | · | ·
CC(C)c1ccc(S(=O)(=O)/N=C2\C=C(NS(=O)(=O)c3ccccc3)C(=O)c3ccccc32)cc1 | ? | ? | -68* | 79µM* | -20% | ?
CC(N)(Cc1ccc(O)cc1)C(=O)O (centres undefined) | · | 8%[57.1 µM] | · | -8%[57.1 µM] | -16%[60.1 µM] | 2%[58.9 µM]
Cc1cccc(N2CSC3=C(C#N)C(c4ccc(C)o4)CC(=O)N3C2)c1 (centres undefined) | · | 5µM* | · | · | · | ·
C[C@H](CO)N1C[C@H](C)[C@@H](CN(C)S(=O)(=O)c2ccccc2)Oc2c(NC(=O)Nc3ccc4c(c3)OCO4)cccc2C1=O | -8% | · | -2 | -11% | 4% | 24%
N#CCC(=O)Nc1ccc(C(=O)OCC(=O)c2ccc3c(c2)OCCO3)cc1 | -9% | 2% | -74* | -9% | -6% | 64%
CCSc1nc(-c2ccccc2)c(C#N)c(=O)[nH]1 | -7%[57.1 µM] | ? | · | -4% | -10% | 2%
CC(=O)c1c(C)[nH]c(C(=O)OCC(=O)Nc2ncc(Cl)c(C)c2Cl)c1C | -20%[57.1 µM] | ? | -54* | 89µM* | -30% | ?
COc1ccc(NC(=O)c2ccc3c(SCC(=O)O)c4c(nc3c2)CCCC4)cc1OC | · | 3% | · | -10% | -6% | 2%
Cc1csc(C(=O)O)c1-n1cccc1 | -12%[57.1 µM] | 22µM* | -4 | 18µM* | -18% | ?
COc1ccc(CCNC(=O)c2ccc3c(c2)S(=O)(=O)N=C2CCCCCN23)cc1OC | 9% | · | 2 | -4% | · | ·
O=C(OCc1ccccc1)c1c(-c2ccccc2)oc2c1C(OCCO)CCC2 (centres undefined) | -1% | · | 17 | · | · | ·
CC(=O)Nc1ccc(/C=C/C(=O)c2ccc3c(c2)OCCO3)cc1 | -5% | 16% | 1 | -22% | -17% | ?
O=c1c2c(nc3cc(-c4ccc(F)cc4)[nH]n13)CCCC2 | ? | 18µM* | -13 | ? | -21% | ?
O=C1CCCC2=C1C(c1ccc(O)c(O)c1)Nc1ccc3ccccc3c12 (centres undefined) | -20% | · | ? | ? | ? | 79µM*
Cc1ccc(NC(=O)COc2coc(CN3CCc4ccccc43)cc2=O)cc1Cl | -35% | · | -17 | ? | -41% | ?
CN(CC(=O)Nc1ccc(F)c(F)c1F)C(=O)C1CCN(C(=O)Nc2ccccc2)CC1 | 14% | · | 2 | -10% | -11% | 21%
COCCCn1cnc2c(c1=O)c1nc3ccccc3nc1n2-c1ccc(C)cc1 | -1% | 35µM* | 6 | -5% | -11% | 6%
CC(C)=NNc1ncnc2nc[nH]c12 | -17% | · | -11 | -3% | -7% | -9%
COc1ccc(Nc2ncnc3c2cnn3-c2ccc(C)cc2)cc1Cl | · | -1% | · | -11% | -2%[60.1 µM] | -8%
SMILES | WRN inhibitor | Pol beta inh | PI5P4K alpha inh | Pol eta inh | Pol kappa inh | Pol iota inh
N[C@@H](Cc1cc(CP(=O)(O)O)cc(-c2ccccc2Cl)c1)C(=O)O | · | · | · | · | 21µM* | ·
Cc1nn(-c2ccccn2)c2c1C(=O)C(Br)CC2 (centres undefined) | 56µM* | 10% | ? | 7% | -3% | 133%
Cc1cccc(NC(=O)CNC(=O)c2ccc3nc[nH]c3c2)c1C | -32% | · | ? | 13µM* | ? | ?
CCN1C(=O)[C@H]2[C@H]3CN=C(SCc4ccc(C(=O)OC)cc4)N3[C@@](C)(C(=O)OC)[C@H]2C1=O | 2% | · | -6 | -9% | 7% | 12%
COc1ccc(/C=N\NC(=O)C2C(=O)NCC2c2ccccc2)cc1O (centres undefined) | -23% | -2% | -57* | -14% | -7% | -8%
c1ccc2c(-c3cncc4ccccc34)cncc2c1 | 5% | · | -73* | -1% | -1% | 32%
Cc1ccccc1-n1c(=O)/c(=C\c2ccco2)s/c1=C(/C#N)C(=O)Nc1ccccc1 | -13% | 12% | -22 | -3% | -31% | -2%
OCCN1CCN(c2cc(-c3ccccc3)c3ccccc3n2)CC1 | 79µM* | -6% | -5 | -18% | -12% | -7%
O=C(Nc1ccc(Br)cc1F)c1cnn2c1NC(=C1CC1)C=C2C(F)F | · | · | · | · | 32µM* | ?
Fc1ccc(-c2nnc(-c3ccc(F)cc3)o2)cc1 | -7% | 1% | 3 | 3% | 8% | -15%
Cn1c(/C(C#N)=C/c2ccccc2Br)nc2ccccc21 | · | 6% | · | · | ? | 79µM*
COc1ccccc1C(=O)NCCC(=O)NC1CCCCCC1 | -1% | · | 2 | -16% | 0% | 45%
CC1=C/C(=C(\c2cc(C)c(O)c(Br)c2)c2ccccc2S(=O)(=O)O)C=C(Br)C1=O | ? | ? | -77* | ? | -41% | ?
Cc1ccc(C2CCN(C(=O)Nc3ccc(Cl)c(Cl)c3)C2)cc1 (centres undefined) | · | -14% | · | -19% | -19%[60.1 µM] | -13%
Cc1ccc(-n2nc3c(=O)n(CCCC(=O)NCCc4ccccc4Cl)nc(C)c3c2C)cc1 | · | -6% | · | -17% | -3% | 26%
Cc1ccc(O)c(/C=N/NC(=O)Cc2ccc(Cl)cc2)c1 | -13% | 25µM* | 10 | 6% | -8% | -6%
COc1c(/C=C2\SC(=Nc3ccccc3Cl)NC2=O)cccc1[N+](=O)[O-] | -3%[11.6 µM] | ? | -72* | ? | -14% | 2%
O=C(Cn1ncc(Cl)c(Cl)c1=O)N1CCN(Cc2ccccc2)CC1 | -10% | 28µM* | -8 | ? | 0% | 35µM*
